Bioassay records deposited in PubChem by National Center for Advancing Translational Sciences (NCATS).
SW480 rerep – induces DNA re-replication in SW480 colon adenocarcinoma cells; SW480 DNA re-replication, Hoechst DNA content imaging, 48 h; Potency, µM (series often up to 46.1 µM), usual class: activators; 1.8% of 340,000 active; AID 624297; note: nearly all actives have a fitted effect of over 55% in size
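Treated cells incubate 48 hr (37 C, 5% CO2), are stained 40 min with Hoechst, and nuclear fluorescence is enumerated; a rise in nuclei with high DNA signal marks re-replication.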
MCF10A rereplic – induces DNA re-replication in MCF 10a normal breast cells. MCF 10A DNA re-replication, Hoechst nuclear intensity, 48 h. Potency, µM (series often up to 46.1 µM), hits mostly activators. 2.9% of 350,000 active. AID 624296; note: nearly all actives have a fitted effect of over 50% in size
VP16 counter – Gal4-VP16 reporter inhibition counter-screen | AID 2546 | Potency, µM (titrated, usually from 53.6 µM), actives largely listed as inhibitors | 3.5% of 310,000 active | Drosophila S2 Gal4-VP16 UAS-luciferase, luminescence, 20 h;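 note: Gal4-VP16 expression switched on by copper sulfate through the metallothionein promoter; nearly all actives have a fitted effect of over 50% in size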
IL1B secr inh – inhibitors of inflammasome signaling (IL-1 beta secretion). THP-1 LPS/ATP IL-1B secretion, AlphaLISA, 16 h; hits give low values. activity change, % at 57.5 µM. 4.7% of 360,000 active. AID 743279; in the data active = activity change below about -50%; inconclusive = mostly about -30% to -49%
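THP-1 cells pretreated 1 hr with compounds (up to 57.5 uM final), then stimulated with LPS (250 ng/mL final) plus ATP (1.25 mM final); secreted IL-1B measured by AlphaLISA after 16 hr, decreased signal indicating inhibition.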
RORgamma inh – ROR gamma (mouse) transcription inhibition | Potency, µM (highest dose often 53.6 µM), usual class: inhibitors | AID 2551 | 5.4% of 310,000 active | Drosophila S2 Gal4-RORgamma UAS-luciferase reporter, 20 h; note: nearly all actives have a fitted effect of over 60% in size
Target sequence (P51450 whole entry, looked up, the tested form may be a part): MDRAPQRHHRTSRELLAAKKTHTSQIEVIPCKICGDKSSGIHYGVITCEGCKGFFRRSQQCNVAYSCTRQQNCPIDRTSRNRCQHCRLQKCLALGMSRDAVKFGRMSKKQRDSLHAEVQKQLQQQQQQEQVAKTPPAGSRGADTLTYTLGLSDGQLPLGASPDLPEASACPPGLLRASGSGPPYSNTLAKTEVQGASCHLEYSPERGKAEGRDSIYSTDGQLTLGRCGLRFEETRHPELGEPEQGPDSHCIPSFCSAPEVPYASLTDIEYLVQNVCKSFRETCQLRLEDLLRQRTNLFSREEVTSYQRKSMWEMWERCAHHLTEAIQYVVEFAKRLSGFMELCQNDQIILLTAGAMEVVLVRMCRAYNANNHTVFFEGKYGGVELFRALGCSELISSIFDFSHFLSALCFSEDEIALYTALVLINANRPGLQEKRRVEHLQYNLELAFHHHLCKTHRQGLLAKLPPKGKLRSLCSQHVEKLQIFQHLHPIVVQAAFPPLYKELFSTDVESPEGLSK
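Stable Schneider cell line, Gal4 DNA-binding domain fused to ROR gamma, UAS-luciferase. Cmpd 1 hr RT → CuSO4 700 uM final → 20 hr RT → luciferase reagent 10 min → luminescence.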
Numbers stand for hits; - = inactive; ? = inconclusive; . = not tested or not shown; [ ] = another dose, or the depositor's remark. Shown are actives, neighbours in structure and some others; about 11% of the full set was active somewhere. Unless noted, calls come from the whole dose curve; as a rule, active = well fitted curve in the direction sought with a large enough effect; inconclusive = small, poorly fitted or top-dose-only effect, or another doubt; inactive = no such curve, though single readings can be large; an effect the other way counts as inactive or inconclusive.

SMILES	SW480 rerep	MCF10A rereplic	VP16 counter	IL1B secr inh	RORgamma inh
CCCCOc1ccc(C(=O)CCN2CCOCC2)cc1	?	?	?	-104	?
C#CCNC(=O)C1=C[C@H](C(C)(C)C)C[C@H](OCc2ccc(CO)cc2)O1	-	18µM	-	-	-
CCCn1c(=O)[nH]c2nc(-c3ccc(S(=O)(=O)O)cc3)[nH]c2c1=O	.	.	-	.	-
Cc1ccc(-n2cc(CNCCN3CCOC3=O)c(-c3ccc(F)cc3)n2)cc1	-	-	-	-71	-
OCCNc1ncnc2c1c(-c1ccccc1)c(-c1ccccc1)n2Cc1ccco1	-[9.22 µM]	?	-	-	-
CC1(C)C(=O)Nc2ccccc2N1C(=O)COC(=O)CNS(=O)(=O)c1ccc(F)c(F)c1F	-	-	.	-	.
CC(C)Nc1nc(-c2cccnc2)nc(-c2ccc(Cl)cc2)c1C#N	-	23.1µM	-	-	-
CC(=O)Nc1ccc(SCC(=O)Nc2ccc(Cl)cn2)cc1	-	-	-	-	-
CNc1sc(C(=O)c2ccc(F)cc2)c(N)c1-c1nc2ccccc2s1	5.2µM	16µM	?	-	10µM
CC1=C(C(=O)N2CCCCCC2)CC(CC(=O)NCc2cccc3ccccc23)C(=O)N1CCC1=CCCCC1 (centres undefined)	.	.	.	-63	.
CC(=O)NCCNc1ncnc2ccc(-c3ccccc3C)cc12	.	.	-	.	-
O=C(CN1C(=O)NC2(CCCC2)C1=O)Nc1cc(C(F)(F)F)ccc1N1CCCCC1	?	-	.	-72	.
COc1cc(-c2cccc([C@H]3[C@@H]4C=CC[C@@H](C)[C@@H]4C(=O)N3Cc3ccccc3)c2)cc(OC)c1OC	-	7.31µM	-	?	-
Cc1cc2c3c(c1)C(C)(c1ccccc1)CC(C)(C)N3C(=O)C21C(C#N)=C(N)OC2=C1C(=O)CC(C)(C)C2 (centres undefined)	-	?	-	?	?
COC(=O)c1cccc(NC(=O)c2ccc(S(=O)(=O)N(C)c3ccccc3OC)cc2)c1	.	.	.	-	.
CCc1nnc(NC(=O)CN2CCN(Cc3cccc(F)c3)CC2)s1	-	-	-	-	-
O=c1[nH]n(-c2ccccc2)c(=O)cc1Cl	-	-	.	-	.
CCCCn1c(NC(=O)c2ccc(Br)o2)c(S(=O)(=O)c2ccccc2)c2nc3ccccc3nc21	?	18µM	-	-	-
CN(C(=O)c1cccc(NC(=O)Cc2ccc(NC(=O)C3CCCN(S(=O)(=O)c4cccc([N+](=O)[O-])c4)C3)cc2)c1)C1CCCC1 (centres undefined)	-	-	.	-	.
CCCn1c(C)nc2c(NCCN(C)C)nc(C)nc21	.	.	-	.	-
CCOc1ccc(CSC(=N)N)cc1[N+](=O)[O-]	?	?	-	-97	-
COc1ccc(-c2coc3cc4oc(=O)c5ccccc5c4cc23)cc1F	2.51µM	?	-	-	-
CC(=O)Oc1ccc(C2=NN(c3ccccc3)C(c3ccccc3)C2)cc1 (centres undefined)	18µM	5.8µM	-	-	-
CCc1ccc(NC(=S)/N=C(\N)Nc2nc(C)c3cc(CC)ccc3n2)cc1	4.6µM	?	7.1µM	-64	1.1µM
CCOc1cccc(/C=N/Nc2ccc(S(=O)(=O)N(CC)CC)cn2)c1O	?	5.2µM	3.2µM	-	1µM
SMILES	SW480 rerep	MCF10A rereplic	VP16 counter	IL1B secr inh	RORgamma inh
CO[C@H]1COC(=O)C/C=C\[C@H](C)[C@@H](NS(=O)(=O)c2ccc(C)cc2)COC(=O)C/C=C\[C@@H]1C	.	.	-[10 µM]	.	-[10 µM]
CC(=O)C1(C)C(=O)N(c2ccc(C)cc2)C(=O)N1c1ccc(C)cc1 (centres undefined)	-	-	.	-	.
CC1(C(=O)Nc2cccc3c2CCCC3)CCN1C(=O)Cc1ccccc1Cl (centres undefined)	.	.	.	-	.
COc1ccc(C(C[N+](=O)[O-])c2c(-c3ccccc3)cc3ccccn23)cc1 (centres undefined)	?	18µM	-	-	-
Cc1ccc(C(=O)NC(=S)Nc2ccc3c(c2)OCCO3)c(C)c1	-	?	?	-	4.5µM
COc1ccc(/C=C/c2cc[n+](C(=O)Cc3ccccc3)cc2)cc1	-	?	-	-108	-
O=C(NCCOc1ccccc1F)C1CCC(=O)N(CCc2cccc(F)c2)C1 (centres undefined)	-	-	-	-	-
CC1CCN(S(=O)(=O)c2ccc3c(c2)oc(=O)n3CC(=O)N2c3ccccc3CC2C)CC1 (centres undefined)	-	-	-	-	-
COc1ccc(-c2nnc(NC(=O)C3CCCN3S(=O)(=O)c3cccs3)o2)cc1 (centres undefined)	-	-	.	-	.
COc1ccc(-c2ccc([C@H]3[C@H]4C=CC[C@@H](C)[C@@H]4C(=O)N3Cc3ccccc3)c(F)c2)cc1	?	13µM	-	-	-
Cc1ccc(-c2ccnc(=S)[nH]2)cc1	-	-	3.5µM	-	2.8µM
CN(Cc1ccsc1)C(=O)Cn1cc(Br)ccc1=O	-	-	-	-	-
Cc1cc(C)cc(OCC(=O)Nc2nc(-c3cccnc3)cs2)c1	-	-	?	-	?
O=C(c1cnc(N2CCN(c3ccccn3)CC2)c2ccccc12)N1CCN(c2cccc(Cl)c2)CC1	?	-[9.22 µM]	1.58µM	-60.0	?
